BoNT-F LC inh = blocks Botulinum neurotoxin F light chain protease; Multiplex microsphere protease cleavage assay, flow cytometry; inhibition, % at 10 µM; 360,000 tested, 0.22% active; AID 588497; in the data active = inhibition above about 35%, passing the limit was not always enough; inconclusive = no clear call, values can overlap the other calls; note: plate controls were buffer without enzyme for full effect and enzyme alone for no effect
Anthrax LF prot = blocks Bacillus anthracis lethal factor protease. 360,000 tested, 0.12% active. P15917. multiplex microsphere protease cleavage assay, LF. AID 588501. inhibition, % at 10 µM; note: plate controls were buffer without enzyme for full effect and enzyme alone for no effect
BJeLR viability = BJeLR cell viability loss; BJeLR (HRASV12) viability, CellTiter-Glo ATP luminescence, 48 h; AID 1554; 300,000 tested, 0.17% active; inhibition, % (no concentration beside the values); in the data active = inhibition above about 50%; inconclusive = no clear call, values can overlap the other calls
Bead autofluor = flagged as autofluorescent in microsphere protease counterscreen. compound autofluorescence counterscreen, microsphere flow cytometry; hits give high values. fluorescence intensity (concentration not given with the values). 360,000 tested, 3.1% active. AID 624483; in the data active = fluorescence intensity above about 16000; inconclusive = no clear call, values can overlap the other calls
BoNT-A LC inh2 = BoNT A light chain protease inhibition. multiplex microsphere protease substrate cleavage, flow cytometry. inhibition, % at 10 µM. 360,000 tested, 0.17% active. AID 588499; note: plate controls were buffer without enzyme for full effect and enzyme alone for no effect
Numbers without * were called inactive; ? = inconclusive; . = no result shown. In the library only some 3.5% were active in any assay of this set; here they are far more common. Cut-off read from the data, not from the text of the source, unless noted: active = inhibition above about 30%; inconclusive = no clear call, values can overlap the other calls; inactive = below that.

SMILES	BoNT-F LC inh	Anthrax LF prot	BJeLR viability	Bead autofluor	BoNT-A LC inh2
CCOC(=O)[C@]12CCC=C1N(Cc1ccccc1)C(=O)[C@H](CC(=O)NCc1cccc(C(F)(F)F)c1)C2	-4	-3	.	5739	0
COCCNC(=O)C1(C)CCCN(Cc2csc(-c3ccc(Cl)cc3)n2)C1 (configuration not stated)	-6	0	.	3691	0
CC(=O)/C(=C\N(C)C)Sc1ccc(C)cc1	38*	?	7	3560	-1
COc1cccc(CNCCSc2nnnn2C)c1OC	-6	-2	1	22850*	-2
O=C(NC(=S)Nc1cc(Cl)ccc1N1CCOCC1)c1ccc(-c2cccc(Cl)c2)o1	0	0	-2	16940*	-1
CN=C1CC(C)(C)CC(=O)/C1=C(/O)CCC(=O)NC	?	-1	3	3522	2
COc1cc(C(=O)/C=C/c2cccnc2)c([N+](=O)[O-])cc1OC	-3	-2	55*	3629	0
COc1ccc(OC)c(S(=O)(=O)NCc2ccccc2)c1	-6	-3	7	16582*	-1
COc1ccc(CCN(Cc2cc3cccc(C)c3[nH]c2=O)C(=O)NC2CCCCC2)cc1OC	-1	1	-7	23128*	0
Nc1nc(Cl)cc(N2CCOCC2)n1	-3	3	1	2138	0
COc1cccc(C2C(C(=O)OC(C)C)=C(C)Nc3ncnn32)c1 (configuration not stated)	-5	-10	5	20726*	?
O=C(/C=C/c1cccc(Cl)c1)Nc1ccncc1	-2	-3	-5	21112*	-2
O=[N+]([O-])c1cccc(/C=N/NC2CCS(=O)(=O)C2)c1 (configuration not stated)	30	?	-8	3698	1
CSc1ccccc1NS(=O)(=O)c1ccc2c(c1)OCCO2	-1	-1	-4	20835*	0
Cc1ccc(CSc2nc3c(c(=O)[nH]2)CCC3)cc1	-4	-2	-4	20993*	?
CC(=O)NCCn1ccc2ccccc21	-8	3	-3	2365	0
CC1(C)CC(=O)N(c2cc(Cl)cc(Cl)c2)C(=O)C1	33	4	4	3575	-1
O=c1[nH]c(C2CCCN(S(=O)(=O)c3cccc(F)c3)C2)nc2c1nnn2Cc1ccccc1 (configuration not stated)	-5	1	1	6725	-3
CCc1nnc(NC(=O)CSc2nnc3scc(-c4ccc(C)cc4)n23)s1	-1	0	-1	21013*	-2
CCOC(=O)Cc1c(-c2cccc(Br)c2)nc2c3ccccc3ccn12	-12	3	.	4540	1
CCN(CC(=O)NCc1cccs1)C(=O)CCC(=O)c1ccc(F)cc1	-5	0	-7	5613	0
Nc1nc2cc(Cl)ccc2cc1C(=O)NCCCc1ccccc1	-9	-8	.	6061	0
Cc1sc2cc3c(c(C(=O)c4ccccc4)[n+]2c1C)-c1cccc2cccc-3c12	.	.	68*	.	.
Cc1ccc(NC(=O)N(C2=NCC(C)S2)c2ccccc2)cc1 (configuration not stated)	-7	-9	10	19772*	?
COc1ccccc1/C=C/C(=O)NCC(=O)N/N=C/c1cccnc1	2	-1	0	2752	-1
Cn1c(=O)n(C)c2cc(NC(=O)COc3ccc(Cl)cc3)ccc21	-6	-6	6	4533	0
CC(C)NC(=O)c1cc(C2CCCCN2S(=O)(=O)c2cccc3cccnc23)on1 (configuration not stated)	4	7	.	3681	0
O=S(=O)(c1ccc(Cl)cc1)N1CCC(n2cnc3cc(C(F)(F)F)ccc32)CC1	-2	0	-3	16517*	-1
